Assay outcomes: PubChem, National Center for Advancing Translational Sciences (NCATS)
G9a inh: G9a (human) methyltransferase inhibition | G9a H3K9 monomethylation, AlphaScreen, 2 h | Potency, µM (titrated, usually from 102 µM), inactives show at the top dose activity, negative = inhibition, usual class: inhibitors | 8.8% of 350,000 active; also: potency is read from the fitted curve at half-maximal effect; % is scaled to controls: 0 for no effect and ±100 for the full control effect; nearly all actives have a fitted effect of over 75% in size
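Chemiluminescent proximity detection of H3K9 monomethylation, read after 10 min bead incubation in the dark. Reaction: 20 nM G9a, 500 nM biotin-H3K9 peptide, 20 uM SAM cofactor, 2 h, room temperature, following 15 min enzyme-compound preincubation.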
CtBP-E1A inh: CtBP/E1A binding inhibition. AlphaScreen GST-E1A/His-CtBP binding, 1536-well; hits give low values. AID 651724. 0.49% of 340,000 active. activity change, % (no concentration beside the values); in the data active = activity change below about -65%; inconclusive = mostly about -30% to -63%; also: % is scaled to controls: 0 for no effect and ±100 for the full control effect
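GST-E1A and His-tagged CtBP (125 nM each as 5X stock) were preincubated with pin-transferred compound for 2 h at 37 °C in the dark, then glutathione donor and nickel acceptor beads were added for 1 h before AlphaScreen reading.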
JMJD2A Tudor: blocks the human JMJD2A Tudor domain. AlphaScreen JMJD2A-Tudor / H3K4me3 peptide binding. Potency, µM (titrated, usually from 114 µM), for the others: at the highest dose activity change, negative = inhibition, usual class: inhibitors. 4.4% of 390,000 active. AID 504339; also: potency is read from the fitted curve at half-maximal effect; % is scaled to controls: 0 for no effect and ±100 for the full control effect; nearly all actives have a fitted effect of over 50% in size
Target sequence (O75164 whole entry, looked up, the tested form may be a part): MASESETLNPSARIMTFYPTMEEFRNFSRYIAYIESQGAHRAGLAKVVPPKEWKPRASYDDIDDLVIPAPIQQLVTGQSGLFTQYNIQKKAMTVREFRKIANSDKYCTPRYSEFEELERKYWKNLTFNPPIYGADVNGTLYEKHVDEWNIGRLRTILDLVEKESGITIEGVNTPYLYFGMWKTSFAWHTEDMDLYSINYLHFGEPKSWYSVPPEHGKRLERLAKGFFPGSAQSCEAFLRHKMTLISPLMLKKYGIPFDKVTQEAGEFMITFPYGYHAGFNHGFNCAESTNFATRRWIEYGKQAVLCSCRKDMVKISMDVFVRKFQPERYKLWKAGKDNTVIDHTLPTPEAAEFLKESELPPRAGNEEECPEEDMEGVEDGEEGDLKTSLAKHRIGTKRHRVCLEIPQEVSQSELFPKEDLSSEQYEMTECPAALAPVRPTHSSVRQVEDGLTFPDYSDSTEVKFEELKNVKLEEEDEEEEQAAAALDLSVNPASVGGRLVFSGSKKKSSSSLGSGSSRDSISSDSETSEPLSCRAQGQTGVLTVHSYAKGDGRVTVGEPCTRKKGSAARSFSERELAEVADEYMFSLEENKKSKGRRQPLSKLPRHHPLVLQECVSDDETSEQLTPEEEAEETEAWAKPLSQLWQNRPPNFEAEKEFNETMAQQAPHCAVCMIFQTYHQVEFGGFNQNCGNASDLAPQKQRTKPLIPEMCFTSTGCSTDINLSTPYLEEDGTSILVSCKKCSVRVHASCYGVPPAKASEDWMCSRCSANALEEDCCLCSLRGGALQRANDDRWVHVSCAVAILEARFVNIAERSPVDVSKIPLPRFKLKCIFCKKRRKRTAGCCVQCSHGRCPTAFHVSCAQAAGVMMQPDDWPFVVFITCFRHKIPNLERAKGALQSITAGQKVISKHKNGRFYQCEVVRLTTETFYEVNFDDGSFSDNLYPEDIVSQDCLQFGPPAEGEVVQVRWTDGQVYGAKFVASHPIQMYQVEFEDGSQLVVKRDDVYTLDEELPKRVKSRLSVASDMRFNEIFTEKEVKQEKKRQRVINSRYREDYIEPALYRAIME
BAZ2B inh: blocks human BAZ2B | Q9UIF8 | AlphaScreen BAZ2B-H3K14Ac peptide displacement | Potency, µM (titrated, usually from 114 µM), without a hit: top-dose activity change, negative = inhibition, actives largely listed as inhibitors | 4.4% of 360,000 active | AID 504333; also: potency is read from the fitted curve at half-maximal effect; % is scaled to controls: 0 for no effect and ±100 for the full control effect; nearly all actives have a fitted effect of over 60% in size
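AlphaScreen displacement of biotin-H3(5-23)K14Ac peptide (50 nM final) from BAZ2B (50 nM final) in PBS pH 7.4, 0.01% Tween-20; complex preformed 30 min RT, then compounds (top 110 uM) 30 min RT, beads 20 min dark.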
HP1b chromo inh: blocks HP1-beta chromodomain binding to methylated histone tails; AID 540317; AlphaScreen HP1-beta / biotin-H3K9me3 peptide binding; Potency, µM (doses to about 114 µM), for inactives: at the top dose activity change, negative = inhibition, actives largely listed as inhibitors; P83916; 0.56% of 390,000 active; also: potency is read from the fitted curve at half-maximal effect; nearly all actives have a fitted effect of over 70% in size
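HP1-beta protein (50 nM final) preincubated 30 min at room temperature with biotinylated H3(1-18)K9me3 peptide (50 nM) in PBS pH 7.4, 0.01% Tween-20, then compound added for 30 min. AlphaScreen streptavidin donor/nickel chelate acceptor beads (10 ug/mL final), 30 min dark, luminescence read.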
Six1-Eya2 blk: inhibitors of human Six1/Eya2 interaction; 0.56% of 360,000 active; AlphaScreen GST-Six1/His-Eya2 binding, biochemical; hits give low values; activity change, % (test concentration not listed); in the data active = activity change below about -65%; inconclusive = mostly about -30% to -63%; also: % is scaled to controls: 0 for no effect and ±100 for the full control effect
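AlphaScreen luminescence read after one hour at 37 °C in darkness. Pin-transferred compounds met GST-Six1 and His-Eya2 protein (5X stock 250 nM/500 nM) plus glutathione donor and Ni-chelate acceptor beads (5X, 50 ug/mL).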
Active calls of the source: *; ? = inconclusive; / = not tested or not shown; ! = repeats disagree; [ ] = remark or other dose. A selection: hits, their analogues and other compounds. The true share with any hit is near 10%. Unless noted, calls follow the shape of the dose curve; as a rule, active = well fitted inhibition curve with a large enough effect; inconclusive = small, poorly fitted or top-dose-only effect; inactive = no such curve, though single readings can be large or run the other way.

SMILES	G9a inh	CtBP-E1A inh	JMJD2A Tudor	BAZ2B inh	HP1b chromo inh	Six1-Eya2 blk
COc1ccc(C(=O)N2CCC3(CC2)OCCO3)cc1	/	-8.8	-1.4%	11.9%	25.6%	6.3
NCCc1c[nH]c2ccc(OCc3ccccc3)cc12	50.1µM*	-12.8	-29.5%	?	1.4%	-14.8
Cc1ccccc1NC(=S)NC(NC(=O)CF)C(Cl)(Cl)Cl (configuration not stated)	-0.6%[59 µM]	2.4	2.7%	-21.5%	32.1%	-2.4
CCN1CCN(c2ccc(N)c(C)c2)CC1	44.7µM*	-3.2	-26.6%	-27.7%	3.5%	-22.0
c1ccc2c(c1)Nc1ccccc1S2	12.6µM*	-26.0	?	12.6µM*	?	-20.4
COc1ccc(OCC(=O)N2CCN(Cc3ccc4c(c3)OCO4)CC2)cc1	4.8%	-10.8	-6.3%	-9.1%	12.9%	-8.8
Cc1cc(C)n(-c2nc3nonc3nc2Nc2cccc(C)c2C)n1	13.1%[59 µM]	/	-19.0%	-1.4%	43.6%	-20.9
COc1cccc(N2C(=O)NC(=O)/C(=C/c3ccc([N+](=O)[O-])s3)C2=O)c1	11.2µM*	-22.4	22.4µM*	35.5µM*	35.5µM*	?
NC(CCCP(=O)(O)O)C(=O)O (configuration not stated)	0.4%[59 µM]	/	/	/	/	/
CCCOc1ccc(N2C(=O)CC(N3CC=C(c4ccccc4)CC3)C2=O)cc1 (configuration not stated)	?	-1.0	-14.6%	-34.7%	15.5%	-5.2
COc1ccccc1N1CCN(Cc2cc(C)c(C)cc2O)CC1	10.4%[59 µM]	-1.7	-21.2%	-8.2%	-5.2%	-3.5
COc1ccc(-c2nn(-c3ccccc3)cc2C(=O)N2c3ccc(C)cc3C3CN(C)CCC32)cc1 (configuration not stated)	?	-7.7	-21.8%	?	0.8%	-18.1
Cn1c(C(=O)O)c(CC(=O)N2CCN(Cc3ccccc3)CC2)c2ccccc21	-18.2%[59 µM]	-3.6	-8.2%	6.8%	41.2%	-1.5
CCN(CC)CCN1C(=O)CN=C(c2ccccc2F)c2cc(Cl)ccc21	18.0%[59 µM]	/	/	/	/	/
CC(C)c1ccc(N2C(=O)NC(=O)/C(=C/c3cnc(-c4ccccc4)nc3)C2=O)cc1	3.55µM*	0.4	89.1µM*	?	-4.9%	-0.1
CC(C)=CC1C(C(=O)OCc2coc(Cc3ccccc3)c2)C1(C)C (configuration not stated)	17.2%[12.7 µM]	/	/	/	/	/
ClC=C(Cl)Cl	1.0%[12.7 µM]	/	/	/	/	/
COc1cc(/C=C2\C(=O)NC(=O)N(c3ccccc3)C2=O)cc(OC)c1O	?	-3.9	-19.4%	?	21.0%	-1.2
CCOc1ccc(OC(=O)c2ccc3c(=O)n4c(nc3c2)CCC4)cc1	-28.8%[59 µM]	-9.6	?	?	-8.3%	3.9
CCOc1ccc(-n2c(O)c(N=Nc3c(C)n(C)n(-c4ccccc4)c3=O)c(=O)[nH]c2=O)cc1	-42.2%	-91.2*	25.1µM*	14.1µM*	30.5%	-89.7*
O=C1CC(N2CC=C(c3ccccc3)CC2)C(=O)N1c1ccc(F)cc1 (configuration not stated)	10µM*	-1.2	?	-24.9%	6.8%	0.8
CCN(CC)P(=O)(Nc1ccc([N+](=O)[O-])cc1)c1c(C)nn(CCC#N)c1NC(=O)c1ccc(Cl)cc1Cl (configuration not stated)	-4.2%	5.6	-7.7%	?	12.8%	-2.9
Cc1c(C(=O)NCCC2=CCCCC2)oc2ccc(S(=O)(=O)N3CCC4(CC3)OCCO4)cc12	50.1µM*	-21.5	-19.9%	2.6%	21.8%	11.9
CC12CCC3C(=CCc4cc(O)ccc43)C1CCC2=O (configuration not stated)	5.2%[2.33 µM]	/	/	/	/	/
O=C1NC(=O)C(=Cc2ccc(-c3ccc(Cl)cc3)o2)C(=O)N1	6.31µM*	8.6	?	?	13.9%	7.3
SMILES	G9a inh	CtBP-E1A inh	JMJD2A Tudor	BAZ2B inh	HP1b chromo inh	Six1-Eya2 blk
Cc1[nH]c2ccccc2c1CCNCc1cccnc1	?	-1.3	-31.3%	?	24.2%	-7.0
Cc1cc(C)cc(N2C(=O)/C(=C\c3ccc(N4CCN(C)CC4)o3)C(=O)NC2=S)c1	?	3.0	-32.4%	35.5µM*	?	0.0
CCN1CCN(Cc2cc(Br)cc(OC)c2O)CC1	?	5.9	-21.9%	11.5%	25.5%	0.9
CN1CCN(c2ccc(/C=C3\C(=O)NC(=S)N(c4cccc(Br)c4)C3=O)o2)CC1	?	4.7	?	39.8µM*	?	-6.5
O=C1NC(=O)C(=Cc2ccc3c(c2)OCO3)C(=O)N1	50.1µM*	/	/	-14.1%	/	/
CC(C)n1c(O)c(C2c3cc(Cl)ccc3Oc3[nH]c(=O)n(C(C)C)c(=O)c32)c(=O)[nH]c1=O (configuration not stated)	4.47µM*	2.6	-16.2%	-23.8%	9.1%	9.7
CCCCCc1cc(O)c2c(c1)OC(C)(C)C1CC=C(C)CC21 (configuration not stated)	-40.3%[12.7 µM]	/	/	/	/	/
O=C(CCCc1ccc(N(CCCl)CCCl)cc1)NCc1ccccc1	/	2.3	/	/	/	8.6
CO/C1=C\C(C)=C\[C@@H](C)[C@@H](O)[C@H](C)C/C(C)=C/C=C/[C@H](OC)[C@H]([C@@H](C)[C@@H](O)[C@H](C)[C@H]2C[C@@H](O)[C@H](C)[C@@H](C(C)C)O2)OC1=O	25.9%[59 µM]	/	/	/	/	/
O=C(O)C1CN(CP(=O)(O)O)CCN1 (configuration not stated)	19.5%[59 µM]	/	/	/	/	/
COc1cc2c(cc1O)C(Cc1ccc(O)cc1)NCC2 (configuration not stated)	79.4µM*	-2.7	-12.9%	-29.1%	36.1%	0.2
O=C(c1ccco1)N1CCC[C@@]2(CCN(Cc3ccncc3)C2)C1	6.7%[12.7 µM]	/	/	/	/	/
C=CCN1C(=O)NC(=O)/C(=C/C=C/c2ccccc2)C1=O	8.91µM*	1.8	-21.0%	?	?	-7.3
COc1cccc(N2CCN(C(=O)C3CCCN(S(=O)(=O)c4ccc5c(c4)oc(=O)n5C)C3)CC2)c1 (configuration not stated)	-7.2%	-10.1	-19.4%	-14.2%	8.2%	-2.5
CC(C)CN1CCCC2(CCN(C(=O)c3ccncc3)CC2)C1	-7.3%[12.7 µM]	/	/	/	/	/
COc1cc(C=C2C(=O)NC(=O)NC2=O)ccc1OCc1ccc([N+](=O)[O-])cc1	25.1µM*	0.0	35.5µM*	/	21.1%	-2.2
CCOc1ccc(N2C(=O)/C(=C/c3ccc(C)o3)C(=O)NC2=S)cc1	/	/	25.1µM*	?	?	-7.5
CC1(O)C[C@]2(C)N(O)C3CCCC[C@@H]3N2O1 (some centres not stated)	?	9.0	-7.4%	5.9%	21.4%	-0.2
CCCCCn1c(=O)c(C(=O)Nc2cnccn2)c(O)c2ccccc21	/	1.4	44.7µM*	13.9%	8.9%	3.0
Cc1ccc(S(=O)(=O)NC(Cc2cnc[nH]2)C(=O)O)cc1 (configuration not stated)	?	0.0	12.6µM*	-24.6%	11.9%	2.0
